This is part of a sample that, as a whole, favours compounds with a hit. Of some 83,000 tested, about 20% had one in any assay.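 Growth was measured after 48 h exposure to one concentration of compound in 96-well plates. Values under 10 count as active.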 A number with no mark means an inactive call. The source made the active and inactive calls.
How the values were obtained:
Assay in all cases: NCI-60 one-dose screen, 48 h (100 = growth as untreated, 0 = no growth, -100 = all killed)
Conditions in all cases: 10 µM unless noted
NCI-H23 lung = tested on: NCI-H23 lung
NCI-H226 lung = tested on: NCI-H226 lung
NCI-H322M lung = tested on: NCI-H322M lung
HOP-62 NSCLC = tested on: HOP-62 NSCLC
NCI-H460 lung = tested on: NCI-H460 lung
NCI-H522 lung = tested on: NCI-H522 lung
A549/ATCC NSCLC = tested on: A549/ATCC NSCLC
786-0 renal = tested on: 786-0 renal
COLO 205 colon = tested on: COLO 205 colon

| Structure (SMILES) | growth (NCI-H23 lung) | growth (NCI-H226 lung) | growth (NCI-H322M lung) | growth (HOP-62 NSCLC) | growth (NCI-H460 lung) | growth (NCI-H522 lung) | growth (A549/ATCC NSCLC) | growth (786-0 renal) | growth (COLO 205 colon) |
| --- | --- | --- | --- | --- | --- | --- | --- | --- | --- |
| Cc1ccc(S(=O)(=O)c2nc(S(=O)(=O)c3ccc(C)cc3)c(Cl)s2)cc1 | 36.8% | 1.5% (active) | 89.7% | 105% | 41.5% | -89.5% (active) | 92.8% | -49.6% (active) | -78.6% (active) |
| O=C1CC(Sc2n[nH]c(-c3ccncc3)n2)C(=O)N1c1ccc(Br)cc1 (centres undefined) | 104% | 117% | 104% | 98.9% | 117% | -33.6% (active) | 106% | 106% | 116% |
| O=C(Cn1nc(-c2ccccc2)ccc1=O)N/N=C/c1ccc(N2CCOCC2)cc1 | 100% | 89.7% | 106% | 96% | 99.5% | 89.4% | 94.9% | 97.7% | 113% |
| CC(=O)c1cccc(NC(=O)CCC(=O)NS(=O)(=O)c2ccc(C)cc2)c1 | 108% | 108% | 109% | 98.6% | 120% | 102% | 100% | 105% | – |
| COc1ccc(-c2ccnc(SCc3cc4cc(OC)ccc4[nH]c3=O)n2)cc1 | 25.8% | 39.4% | 48.1% | 34.7% | 14.9% | 11.8% | 20.2% | 44.1% | 15.7% |
| CC(C)C(C(=O)O)n1c(O)c(/C=C2/C=c3cc4c(cc3=NC2=O)OCO4)sc1=S (centres undefined) | 98.4% | 101% | 103% | 115% | 114% | 99.4% | 110% | 105% | 115% |
| O=C(CN1C(=O)/C(=C/c2ccccc2F)SC1=S)N1CCOCC1 | 89.1% | 66.5% | 90.3% | 119% | 102% | -83.2% (active) | 95.5% | 74.9% | 98.5% |
| Cc1cccc(-c2nc(Nc3cccc(S(N)(=O)=O)c3)c3ccccc3n2)c1 | 39.6% | 54.3% | 52.2% | 80.2% | 37.6% | 4.87% (active) | 35.7% | 5.75% (active) | – |
| CN(C)c1nc(NCCNS(=O)(=O)c2ccc(C3=Nc4c(N)nc(N)nc4NC(c4ccc(F)cc4)C3)cc2)nc(Nc2ccc(F)cc2)n1 (centres undefined) | 64.5% | 53% | 63.3% | 72.4% | 21.7% | 42.1% | 66.3% | 30.2% | 37.9% |
| CC1(c2cc3cc(Br)ccc3oc2=O)NC(=O)c2c(/C=C/C(=O)OC3CC4CCC3(C)C4(C)C)cccc2N1 (centres undefined) | 79.1% | 75.9% | 81.2% | 92.5% | 73.6% | 68.3% | 54.6% | 91.5% | – |
| N/C(=N\c1nc2ccccc2s1)NC(=O)Nc1ccccc1Br | -24.4% (active) | 8.79% (active) | 14.6% | -19.3% (active) | -26.1% (active) | -61.3% (active) | -26.2% (active) | -24.9% (active) | -72.6% (active) |
| Cn1cc(-c2cc3nc(-c4cn(C)c5ncccc45)cc(N)n3n2)c2cc(Cl)ccc21 | -66.6% (active) | 1.56% (active) | -19.8% (active) | -94.2% (active) | -70% (active) | -85.1% (active) | -4.13% (active) | -90.4% (active) | -93.7% (active) |
| O=C(CN1C(=O)/C(=C/c2ccccc2Cl)SC1=S)N1CCOCC1 | 98% | 77.9% | 95.3% | 116% | 107% | -74.8% (active) | 97.8% | 80.4% | 100% |
| Cc1ccc(S(=O)(=O)c2nc(S(=O)(=O)c3ccc(C)cc3)c(N3CCN(C)CC3)s2)cc1 | 56% | 67.3% | 67.3% | 99.9% | 40.1% | 15.2% | 59.5% | 47.5% | 78% |
| Cc1ccc(/C=C/c2n(Cc3ccc4ccccc4c3)c3ccccc3[n+]2Cc2ccc3ccccc3c2)cc1 | -92.4% (active) | -27.4% (active) | -98.4% (active) | -58.2% (active) | -77.4% (active) | -82.5% (active) | -53.4% (active) | -51.6% (active) | -64.8% (active) |
| Cn1cc(-c2cc3nc(-c4cn(C)c5ncc(Br)cc45)cc(N)n3n2)c2ccccc21 | -22.5% (active) | -2.09% (active) | -20.2% (active) | -34.5% (active) | -54.6% (active) | -70.6% (active) | 2.3% (active) | -87.7% (active) | -81.4% (active) |
| COc1c(F)ccc(C(=O)Nc2ccc3nc(NC(=O)C4CCCN(S(=O)(=O)c5cccc(Br)c5)C4)sc3c2)c1F (centres undefined) | 96.3% | 88.4% | 94% | 107% | 80.3% | 78.9% | 75.6% | 70% | 86.4% |
| Cc1ccc(-c2nc(Nc3ccccc3S(N)(=O)=O)c3ccccc3n2)cc1 | 68.2% | 59.1% | 80.2% | 86.8% | 70.2% | 81.4% | 71% | 32.1% | 98.7% |
| C=C1CC[C@@H]2[C@]3(C)COC(c4cn[nH]c4-c4ccc(F)cc4)O[C@@H]3CC[C@@]2(C)[C@@H]1C/C=C1/C(=O)OCC1O (some centres undefined) | -67.3% (active) | -83.5% (active) | 44% | -10.7% (active) | -63.5% (active) | -59.7% (active) | -14.2% (active) | -89.2% (active) | -39.4% (active) |
| CN(C)CCn1c2ccccc2c2nc3cc(C(F)(F)F)ccc3nc21 | 34.6% | 53.2% | 40.3% | 38.8% | 8.31% (active) | 30.7% | 21.7% | 32.9% | 14% |
| C=C1CCC2C3(C)COC(c4ccccc4)OC3CCC2(C)C1CC(NCc1ccccc1)C1=CCOC1=O (centres undefined) | 80.8% | 63.6% | 90.8% | 85.1% | 97% | 77.6% | 75.9% | 79.3% | 88.3% |
| Cc1ccc(C2=NN(c3nc(-c4cc5ccccc5oc4=O)cs3)C(c3ccc(C)cc3)C2)cc1 (centres undefined) | 95.6% | 88.8% | 102% | 91.2% | 120% | 100% | 109% | 110% | 111% |
| CC1CN(c2oc(-c3ccc([N+](=O)[O-])cc3)nc2C#N)CC(C)O1 (centres undefined) | 97.9% | 102% | 96.9% | 98.9% | 107% | 100% | 102% | 104% | 109% |
| O=c1[nH]c2ccc(Cl)cc2cc1CSc1nccc(-c2ccc(Cl)cc2)n1 | 53.9% | 8.77% (active) | 56.8% | 7.77% (active) | 36.6% | 33.6% | 50.1% | 49.8% | 71.7% |
| N/C(=N\c1nc2ccccc2s1)NC(=O)Nc1ccc(Cl)cc1Cl | -83.4% (active) | -40.2% (active) | -51.3% (active) | -77% (active) | -95.9% (active) | -78.6% (active) | -85.4% (active) | -78.6% (active) | -87.7% (active) |
| Cc1ncsc1-c1ccc(CNC(=O)[C@@H]2C[C@@H](O)CN2C(=O)[C@@H](NC(=O)C2(F)CC2)C(C)(C)C)c(OCCOCCOCCOCCOc2nc(Nc3cc(S(C)(=O)=O)ccc3N[C@@H](c3cccc4c3OC(F)(F)O4)c3ncccc3Cl)nc(N3CCNCC3)n2)c1 | 85.3% | 71.5% | 82.3% | 90.6% | 87.3% | 100% | 103% | 97.7% | 89.8% |
| Cn1cc(-c2cc(N)n3nc(-c4cn(C)c5ncccc45)cc3n2)c2cccnc21 | -33.1% (active) | 86.5% | 104% | 86.1% | 79.5% | 77% | 51.9% | 81.9% | 43.7% |
| Cc1ccc([C@H]2C(C(=O)c3ccc(Cl)cc3)C3(N[C@@H]2c2ccccc2)C(=O)Nc2ccc(Cl)cc23)cc1 (some centres undefined) | 52.8% | 61.4% | 67.4% | 65.1% | 39.7% | 43.9% | 33.2% | 39.1% | 44.5% |

— PubChem BioAssay (NCI)
